Among the data in PubChem BioAssay AID651739 (Broad Institute, 2012) are inhibition values, retold here.

Out of some 5,600 compounds screened, about 4,100 (73%) were called active. Roughly 4% stayed inconclusive and do not appear here. The set was probably picked from earlier hits. These entries were drawn from the full list. A number with no mark means an inactive call.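 Rule for the calls: active = mean replicate inhibition above about 95% and at least 55% of replicates individually reaching it (limit read from the data); inconclusive = only one of the two criteria is met; inactive = neither criterion is met.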

The nature of the experiment: T. cruzi intracellular proliferation inhibitors, confirmation, cell-based, NIH3T3 host, beta-gal parasite, luminescence, cherry-pick (AID 651739). Particulars: T. cruzi beta-gal in NIH3T3, GalScreen luminescence, 90 h; at 8.35 µM; hits give high values.
What is called inhibition is the drop in the measured response relative to a control, in per cent. In the case of `O=C(Nc1ccccc1)N1CCCCN2[C@H](CO)[C@@H](c3ccc(C#Cc4ccccn4)cc3)[C@H]2C1`, the inhibition was 90%.
With `CNC[C@H]1OCCCC[C@@H](C)Oc2ccc(NS(C)(=O)=O)cc2C(=O)N([C@H](C)CO)C[C@H]1C`, the inhibition was -10.3%.
The value for `CCC(=O)N1CC[C@@H]2[C@@H](CO)N(C)c3ccc(-c4ccc(F)cc4)cc3[C@@H]21` was 102% (active).
The value for `Cc1ccc(-c2ccc3c(c2)O[C@H](CN(C)C)[C@@H](C)CN([C@H](C)CO)S3(=O)=O)cc1` was 88%; that for `CN(C)C(=O)c1ccc(-c2ccc3c(c2)[C@H]2[C@H](CCN2C(=O)c2ccc4c(c2)OCO4)[C@H](CO)N3)cc1` was 100% (active).
`C[C@H]1CN([C@@H](C)CO)C(=O)c2ccccc2-c2ccccc2CO[C@@H]1CN(C)S(=O)(=O)c1ccc(C(F)(F)F)cc1`: the inhibition is 99.2% (active).
For `C[C@@H]1CN([C@H](C)CO)C(=O)c2cc(NS(C)(=O)=O)ccc2O[C@@H](C)CCCCO[C@H]1CN(C)S(=O)(=O)c1cn(C)cn1` the value was -9.98%.
For `O=C(c1cccc(F)c1)N1CCCCN2[C@H](CO)[C@H](c3ccc(-c4ccncc4)cc3)[C@H]2C1` the value was 95.2% (active); for `N#C[C@@H]1[C@@H](c2ccc(/C=C/c3ccccc3)cc2)[C@@H](CO)N1C(=O)C1CC1`, 108% (active).
Take `CNC[C@@H]1Oc2cc(C#CCC3CCCC3)ccc2S(=O)(=O)N([C@H](C)CO)C[C@H]1C`: the inhibition was 95% (active).
For `COCCNC[C@@H]1[C@H](c2ccccc2)[C@H](CO)N1c1nc(C)c(C)s1`, the inhibition is 95.7% (active).
Consider `COc1ccc(-c2ccc3c(c2)[C@@H]2[C@@H](CCN2C(=O)Cc2ccccn2)[C@H](CO)N3C)cc1`, for which the inhibition was 108% (active).
For `CCC(=O)N1CCCCN2[C@H](C1)[C@@H](c1ccc(-c3ccc(F)cc3)cc1)[C@@H]2CO` the value was 60.2%.
In the case of `C[C@@H]1CCCCO[C@H](CN(C)C(=O)NC2CCCCC2)[C@H](C)CN([C@H](C)CO)C(=O)c2cc(NC(=O)Nc3ccc(F)cc3)ccc2O1`, the inhibition is 97.3% (active).
For `CN1c2ccc(-c3ccccc3)cc2[C@H]2[C@H](CCN2C(=O)Cc2ccccn2)[C@H]1CO`, the inhibition was 88.9%.
For `C[C@@H](O)C#Cc1ccc([C@@H]2[C@H](CO)N3CCCCN(S(=O)(=O)c4ccccc4)C[C@@H]23)cc1` the value was 62.6%; for `O=S(=O)(c1ccccc1)N1CC[C@@H]2[C@@H](CO)Nc3ccc(-c4ccccc4F)cc3[C@@H]21`, 103% (active).
The value for `O=S(=O)(Cc1ccccc1)N1CCCCN2[C@@H](CO)[C@@H](c3ccc(-c4ccc(F)cc4)cc3)[C@@H]2C1` was 96.2% (active); that for `C[C@H]1CCCCO[C@H](CN(C)S(=O)(=O)c2ccc(Cl)cc2)[C@@H](C)CN([C@@H](C)CO)C(=O)c2cc(NC(=O)Nc3ccc4c(c3)OCO4)ccc2O1` was 103% (active); that for `C[C@@H]1CCCCO[C@H](CN(C)S(=O)(=O)c2ccc(F)cc2)[C@H](C)CN([C@@H](C)CO)C(=O)c2cc(NS(=O)(=O)c3ccccc3)ccc2O1` was 109% (active).
For `CN1c2ccc(-c3ccccc3)cc2[C@@H]2[C@@H](CCN2C(=O)c2ccncc2)[C@@H]1CO` the value was 100% (active).
`N#C[C@@H]1[C@H](c2ccc(C#Cc3cccc(F)c3)cc2)[C@@H](CO)N1C(=O)C1CCCC1`: the inhibition is 103% (active).
Regarding `COc1ccc(S(=O)(=O)N2CCCCN3[C@H](CO)[C@@H](c4ccc(C#CC(C)C)cc4)[C@H]3C2)cc1`, the inhibition was 109% (active).
The value for `O=C(C[C@@H]1C[C@H]2c3cc(NC(=O)C4CCC4)ccc3O[C@H]2[C@@H](CO)O1)NCc1ccc2c(c1)OCO2` was 12.6%; that for `C[C@H](CO)N1C[C@H](C)[C@@H](CN(C)S(=O)(=O)c2cccc(F)c2)OCc2ccccc2-c2c(n(C)c3ccccc23)C1=O` was 99.6% (active).
Regarding `C[C@H]1CCCCO[C@@H](CN(C)S(=O)(=O)c2cccs2)[C@@H](C)CN([C@@H](C)CO)C(=O)c2cc(NS(=O)(=O)c3ccc(Cl)cc3)ccc2O1`, the inhibition was 101% (active).
For `O=C(C[C@@H]1C[C@@H]2c3cc(NC(=O)c4ccc5c(c4)OCO5)ccc3O[C@@H]2[C@@H](CO)O1)NCc1ccc(Cl)cc1`, the inhibition was 106% (active).
The value for `CCS(=O)(=O)N1CCCCN2[C@@H](CO)[C@@H](c3ccc(-c4ccccc4)cc3)[C@@H]2C1` was 102% (active); that for `COc1ccccc1C#Cc1ccc([C@H]2[C@H](CO)N3CCCCN(C(=O)C4CCC4)C[C@@H]23)cc1` was 114% (active).
Turning to `COc1ccc(S(=O)(=O)Nc2ccc3c(c2)C(=O)N([C@H](C)CO)C[C@@H](C)[C@@H](CN(C)CC2CCCCC2)OCCCC[C@@H](C)O3)cc1`, the inhibition is 91.5%.
As to `C[C@H]1CCCCO[C@H](CN(C)Cc2ccc(C(F)(F)F)cc2)[C@@H](C)CN([C@@H](C)CO)C(=O)c2cc(NC(=O)C3CCCCC3)ccc2O1`, the inhibition was 100% (active).
The value for `Cc1ccc(-c2cnc3c(c2)C(=O)N([C@@H](C)CO)C[C@@H](C)[C@H](CN(C)Cc2ccccc2F)O3)cc1` was 102% (active).
The value for `CC(C)CC#Cc1ccc2c(c1)O[C@H](CN(C)S(=O)(=O)c1cccc(F)c1)[C@@H](C)CN([C@@H](C)CO)S2(=O)=O` was 88.4%; that for `C[C@@H]1CN([C@H](C)CO)C(=O)c2cc(NS(=O)(=O)c3cccs3)ccc2O[C@@H](C)CCCCO[C@@H]1CN(C)S(=O)(=O)c1ccc(Cl)cc1` was 101% (active).
The value for `C[C@H]1CN([C@@H](C)CO)C(=O)c2cc(C#CC3CCCCC3)cnc2O[C@H]1CN(C)S(=O)(=O)c1ccccc1` was 108% (active); that for `C[C@H](CO)N1C[C@H](C)[C@@H](CN(C)S(=O)(=O)c2ccccc2)Oc2ncc(C#Cc3ccccc3F)cc2C1=O` was 111% (active).
Regarding `C[C@@H]1CN([C@@H](C)CO)S(=O)(=O)c2ccc(C#Cc3ccc(F)cc3)cc2O[C@H]1CN(C)S(C)(=O)=O`, the inhibition was 85.8%.
`CC(=O)N(C)C[C@H]1Oc2cc(C#CCN(C)C)ccc2S(=O)(=O)N([C@@H](C)CO)C[C@@H]1C`: the inhibition was 95.7% (active).
For `Cc1ccc(S(=O)(=O)N2C[C@@H](O)COC[C@@H]3O[C@H](CC(=O)NCc4ccc(Cl)c(Cl)c4)CC[C@H]32)cc1` the value was 103% (active); for `C[C@H](CO)N1C[C@H](C)[C@@H](CN(C)C(=O)Nc2cc(F)ccc2F)Oc2cc(C#CC3CC3)ccc2S1(=O)=O`, 108% (active); for `COc1ccc(C#Cc2cnc3c(c2)C(=O)N([C@@H](C)CO)C[C@H](C)[C@@H](CN(C)C(C)=O)O3)cc1`, 19.7%.
The value for `CN(C)C(=O)c1ccc(-c2ccc([C@H]3[C@@H](CO)N4CCCCN(CC5CC5)C[C@H]34)cc2)cc1` was 90%.
The value for `C[C@H](CO)N1C[C@H](C)[C@H](CN(C)Cc2ccc(-c3ccccc3)cc2)Oc2ccc(NC(=O)Nc3ccc(F)cc3)cc2CC1=O` was 110% (active).
Regarding `C[C@@H]1CCCCO[C@H](CN(C)C(=O)NC2CCCCC2)[C@H](C)CN([C@H](C)CO)C(=O)c2cc(NS(=O)(=O)c3ccc(Cl)cc3)ccc2O1`, the inhibition is 106% (active).
For `COCC(=O)N(C)C[C@@H]1Oc2ncc(C#Cc3ccccc3OC)cc2C(=O)N([C@@H](C)CO)C[C@H]1C`, the inhibition was 109% (active).
The value for `C[C@@H]1CCCCO[C@H](CN(C)Cc2ccccc2)[C@H](C)CN([C@H](C)CO)C(=O)c2cc(NS(=O)(=O)c3ccc(Cl)cc3)ccc2O1` was 99.5% (active); that for `C[C@@H]1CN([C@H](C)CO)C(=O)c2cc(NC(=O)Nc3ccc(F)cc3)ccc2O[C@@H](C)CCCCO[C@H]1CN(C)Cc1ccc(Cl)c(Cl)c1` was 98.3% (active).
For `CC(C)CC#Cc1ccc2c(c1)O[C@H](CN(C)Cc1ccncc1)[C@H](C)CN([C@H](C)CO)S2(=O)=O`, the inhibition was 97.8% (active).
Regarding `O=C(CN1CCOCC1)N1CCCCN2[C@H](CO)[C@H](c3ccc(-c4ccccc4)cc3)[C@@H]2C1`, the inhibition was 73.7%.
The value for `C[C@@H]1CN([C@H](C)CO)S(=O)(=O)c2ccc(C#Cc3ccncc3)cc2O[C@@H]1CN(C)S(=O)(=O)c1ccc(F)cc1` was 70.2%; that for `CCCC#Cc1ccc2c(c1)O[C@H](CN(C)C(=O)CC)[C@@H](C)CN([C@H](C)CO)S2(=O)=O` was 99.3% (active).
On to `C[C@@H]1CN([C@H](C)CO)C(=O)c2cccc(NC(=O)c3cnccn3)c2O[C@@H]1CN(C)Cc1ccc(C(=O)Nc2ccccc2N)cc1`, for which the inhibition was 92.4%.
The value for `Cc1noc(C)c1S(=O)(=O)Nc1ccc2c(c1)C(=O)N([C@@H](C)CO)C[C@@H](C)[C@H](CN(C)S(=O)(=O)c1ccc(Cl)cc1)OCCCC[C@H](C)O2` was 99.1% (active); that for `C[C@@H]1CCCCO[C@@H](CN(C)S(=O)(=O)c2ccc(Cl)cc2)[C@H](C)CN([C@@H](C)CO)C(=O)c2cc(NC(=O)Cc3ccccc3)ccc2O1` was 108% (active).
The value for `C[C@H]1CN([C@@H](C)CO)S(=O)(=O)c2ccc(C3=CCCC3)cc2O[C@@H]1CN(C)Cc1ccccc1` was 96.5% (active).
For `C[C@H](CO)N1C[C@H](C)[C@@H](CN(C)Cc2ccc(C(=O)Nc3ccccc3N)cc2)Oc2c(NC(=O)c3ccc(-c4nccs4)cc3)cccc2C1=O` the value was 99.3% (active); for `CN1C(=O)c2cc(NC(=O)Nc3ccccc3F)ccc2OC[C@H]2O[C@H](CC(=O)NCc3ccc(-c4ccccc4)cc3)CC[C@H]21`, 108% (active); for `CN(C)CC#Cc1ccc([C@H]2[C@H]3CN(S(=O)(=O)c4ccccc4F)CCCCN3[C@H]2CO)cc1`, 83.2%.
Consider `C[C@H](CO)N1C[C@H](C)[C@@H](CN(C)C(=O)C2CCCCC2)Oc2cc(-c3ccccc3)ccc2S1(=O)=O`, for which the inhibition was 107% (active).
For `C[C@@H]1CCCCO[C@H](CN(C)C(=O)Nc2ccc(C(F)(F)F)cc2)[C@H](C)CN([C@H](C)CO)C(=O)c2cc(NC(=O)Nc3ccc(C(F)(F)F)cc3)ccc2O1`, the inhibition was 109% (active).
The value for `COc1cccc(S(=O)(=O)N2CCCCN3[C@H](CO)[C@H](c4ccc(-c5ccncc5)cc4)[C@H]3C2)c1` was 110% (active); that for `CC(C)C#Cc1ccc2c(c1)O[C@H](CN(C)Cc1ccccc1)[C@H](C)CN([C@@H](C)CO)S2(=O)=O` was 105% (active).
